Results as given in the supplement of paper PMC10849652.
Of roughly 7,900 targets only a part is listed; those with a hit were picked by preference. About 0.6% of all pairs of compound and target were hits. A number with no mark means an inactive call.

Compound: CNCc1ccc(-c2[nH]c3cc(F)cc4c3c2CCNC4=O)cc1 [rucaparib]
Test: log2 fold change, soluble protein after heating vs DMSO (PISA); higher = thermal stabilisation; K562 cells, 10 uM, 30 min; active = over 0.2 and 3.5 SD of the protein, either way, in both replicates (recomputed)
Outline: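 K562 cells at 2×10^6 cells/mL were treated with 10 μM compound for 30 min. Aliquots were heated for 3 min across 48°C-58°C, pooled, and extracted in PBS with 0.5% NP-40 at 4°C; soluble protein was the supernatant after 21,000xg for 90 min. Soluble protein was quantified by TMTpro 16plex LC-MS/MS with channel sums equalised, and reported as log2 fold change in thermal stability against DMSO controls, with values from duplicates.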

Chain of UniProt Q9Y4R8 (Q9Y4R8 whole entry, looked up): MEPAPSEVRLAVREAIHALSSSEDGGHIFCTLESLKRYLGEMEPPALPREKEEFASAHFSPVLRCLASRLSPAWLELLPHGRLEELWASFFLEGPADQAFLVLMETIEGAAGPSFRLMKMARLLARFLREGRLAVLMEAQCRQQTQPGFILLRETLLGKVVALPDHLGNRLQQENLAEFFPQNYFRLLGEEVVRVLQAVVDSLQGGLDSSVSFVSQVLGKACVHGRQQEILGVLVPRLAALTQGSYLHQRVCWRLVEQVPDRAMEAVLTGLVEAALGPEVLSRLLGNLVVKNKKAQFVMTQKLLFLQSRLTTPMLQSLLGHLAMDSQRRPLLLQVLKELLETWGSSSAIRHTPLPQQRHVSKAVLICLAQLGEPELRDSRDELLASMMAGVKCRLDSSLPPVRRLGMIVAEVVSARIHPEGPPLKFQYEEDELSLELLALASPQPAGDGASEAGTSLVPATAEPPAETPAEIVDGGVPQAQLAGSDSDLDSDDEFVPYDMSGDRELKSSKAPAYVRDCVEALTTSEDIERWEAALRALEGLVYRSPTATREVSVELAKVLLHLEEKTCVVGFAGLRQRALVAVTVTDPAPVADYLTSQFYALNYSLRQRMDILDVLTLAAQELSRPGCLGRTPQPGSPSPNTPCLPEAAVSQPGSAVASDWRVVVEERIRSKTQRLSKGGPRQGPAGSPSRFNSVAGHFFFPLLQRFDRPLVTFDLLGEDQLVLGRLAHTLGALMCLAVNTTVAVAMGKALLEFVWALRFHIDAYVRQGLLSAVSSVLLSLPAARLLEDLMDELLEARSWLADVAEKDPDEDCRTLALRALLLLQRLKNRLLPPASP
Chain of UniProt Q96CQ1 (Q96CQ1 whole entry, looked up): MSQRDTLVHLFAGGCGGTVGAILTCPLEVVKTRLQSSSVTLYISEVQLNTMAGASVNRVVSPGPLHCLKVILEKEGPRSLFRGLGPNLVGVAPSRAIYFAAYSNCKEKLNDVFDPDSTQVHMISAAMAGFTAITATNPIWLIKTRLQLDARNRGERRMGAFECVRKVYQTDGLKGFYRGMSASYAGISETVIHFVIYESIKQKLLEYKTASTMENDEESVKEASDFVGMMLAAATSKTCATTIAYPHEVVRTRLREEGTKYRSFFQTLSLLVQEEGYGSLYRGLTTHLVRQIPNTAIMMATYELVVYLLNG
Chain of UniProt P40763 (P40763 whole entry, looked up): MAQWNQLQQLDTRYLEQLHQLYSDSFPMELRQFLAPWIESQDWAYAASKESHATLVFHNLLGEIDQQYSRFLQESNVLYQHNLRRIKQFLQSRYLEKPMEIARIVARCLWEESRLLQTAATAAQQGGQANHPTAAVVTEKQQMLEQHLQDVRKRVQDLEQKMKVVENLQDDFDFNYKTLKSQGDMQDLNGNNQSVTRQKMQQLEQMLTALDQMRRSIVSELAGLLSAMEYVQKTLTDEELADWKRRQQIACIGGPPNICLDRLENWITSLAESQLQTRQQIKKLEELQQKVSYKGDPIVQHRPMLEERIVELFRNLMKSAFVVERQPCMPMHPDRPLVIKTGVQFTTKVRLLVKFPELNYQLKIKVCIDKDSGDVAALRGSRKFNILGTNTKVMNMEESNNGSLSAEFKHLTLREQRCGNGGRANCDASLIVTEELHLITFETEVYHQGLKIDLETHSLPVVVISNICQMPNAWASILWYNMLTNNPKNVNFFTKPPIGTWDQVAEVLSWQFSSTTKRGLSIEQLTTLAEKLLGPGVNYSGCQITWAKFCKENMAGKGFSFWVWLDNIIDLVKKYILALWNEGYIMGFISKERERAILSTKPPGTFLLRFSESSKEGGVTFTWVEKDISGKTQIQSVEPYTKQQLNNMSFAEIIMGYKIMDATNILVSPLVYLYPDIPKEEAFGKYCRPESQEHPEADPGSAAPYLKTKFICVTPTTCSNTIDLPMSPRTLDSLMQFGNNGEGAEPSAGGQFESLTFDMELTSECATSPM
Chain of UniProt P30626 (P30626 whole entry, looked up): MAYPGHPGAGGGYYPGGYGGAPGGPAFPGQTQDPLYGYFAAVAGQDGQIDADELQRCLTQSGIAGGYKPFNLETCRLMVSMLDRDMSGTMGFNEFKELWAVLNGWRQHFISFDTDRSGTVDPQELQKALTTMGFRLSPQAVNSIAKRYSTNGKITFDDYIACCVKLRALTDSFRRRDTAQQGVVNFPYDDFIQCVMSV
Chain of UniProt Q96JI7 (Q96JI7 whole entry, looked up): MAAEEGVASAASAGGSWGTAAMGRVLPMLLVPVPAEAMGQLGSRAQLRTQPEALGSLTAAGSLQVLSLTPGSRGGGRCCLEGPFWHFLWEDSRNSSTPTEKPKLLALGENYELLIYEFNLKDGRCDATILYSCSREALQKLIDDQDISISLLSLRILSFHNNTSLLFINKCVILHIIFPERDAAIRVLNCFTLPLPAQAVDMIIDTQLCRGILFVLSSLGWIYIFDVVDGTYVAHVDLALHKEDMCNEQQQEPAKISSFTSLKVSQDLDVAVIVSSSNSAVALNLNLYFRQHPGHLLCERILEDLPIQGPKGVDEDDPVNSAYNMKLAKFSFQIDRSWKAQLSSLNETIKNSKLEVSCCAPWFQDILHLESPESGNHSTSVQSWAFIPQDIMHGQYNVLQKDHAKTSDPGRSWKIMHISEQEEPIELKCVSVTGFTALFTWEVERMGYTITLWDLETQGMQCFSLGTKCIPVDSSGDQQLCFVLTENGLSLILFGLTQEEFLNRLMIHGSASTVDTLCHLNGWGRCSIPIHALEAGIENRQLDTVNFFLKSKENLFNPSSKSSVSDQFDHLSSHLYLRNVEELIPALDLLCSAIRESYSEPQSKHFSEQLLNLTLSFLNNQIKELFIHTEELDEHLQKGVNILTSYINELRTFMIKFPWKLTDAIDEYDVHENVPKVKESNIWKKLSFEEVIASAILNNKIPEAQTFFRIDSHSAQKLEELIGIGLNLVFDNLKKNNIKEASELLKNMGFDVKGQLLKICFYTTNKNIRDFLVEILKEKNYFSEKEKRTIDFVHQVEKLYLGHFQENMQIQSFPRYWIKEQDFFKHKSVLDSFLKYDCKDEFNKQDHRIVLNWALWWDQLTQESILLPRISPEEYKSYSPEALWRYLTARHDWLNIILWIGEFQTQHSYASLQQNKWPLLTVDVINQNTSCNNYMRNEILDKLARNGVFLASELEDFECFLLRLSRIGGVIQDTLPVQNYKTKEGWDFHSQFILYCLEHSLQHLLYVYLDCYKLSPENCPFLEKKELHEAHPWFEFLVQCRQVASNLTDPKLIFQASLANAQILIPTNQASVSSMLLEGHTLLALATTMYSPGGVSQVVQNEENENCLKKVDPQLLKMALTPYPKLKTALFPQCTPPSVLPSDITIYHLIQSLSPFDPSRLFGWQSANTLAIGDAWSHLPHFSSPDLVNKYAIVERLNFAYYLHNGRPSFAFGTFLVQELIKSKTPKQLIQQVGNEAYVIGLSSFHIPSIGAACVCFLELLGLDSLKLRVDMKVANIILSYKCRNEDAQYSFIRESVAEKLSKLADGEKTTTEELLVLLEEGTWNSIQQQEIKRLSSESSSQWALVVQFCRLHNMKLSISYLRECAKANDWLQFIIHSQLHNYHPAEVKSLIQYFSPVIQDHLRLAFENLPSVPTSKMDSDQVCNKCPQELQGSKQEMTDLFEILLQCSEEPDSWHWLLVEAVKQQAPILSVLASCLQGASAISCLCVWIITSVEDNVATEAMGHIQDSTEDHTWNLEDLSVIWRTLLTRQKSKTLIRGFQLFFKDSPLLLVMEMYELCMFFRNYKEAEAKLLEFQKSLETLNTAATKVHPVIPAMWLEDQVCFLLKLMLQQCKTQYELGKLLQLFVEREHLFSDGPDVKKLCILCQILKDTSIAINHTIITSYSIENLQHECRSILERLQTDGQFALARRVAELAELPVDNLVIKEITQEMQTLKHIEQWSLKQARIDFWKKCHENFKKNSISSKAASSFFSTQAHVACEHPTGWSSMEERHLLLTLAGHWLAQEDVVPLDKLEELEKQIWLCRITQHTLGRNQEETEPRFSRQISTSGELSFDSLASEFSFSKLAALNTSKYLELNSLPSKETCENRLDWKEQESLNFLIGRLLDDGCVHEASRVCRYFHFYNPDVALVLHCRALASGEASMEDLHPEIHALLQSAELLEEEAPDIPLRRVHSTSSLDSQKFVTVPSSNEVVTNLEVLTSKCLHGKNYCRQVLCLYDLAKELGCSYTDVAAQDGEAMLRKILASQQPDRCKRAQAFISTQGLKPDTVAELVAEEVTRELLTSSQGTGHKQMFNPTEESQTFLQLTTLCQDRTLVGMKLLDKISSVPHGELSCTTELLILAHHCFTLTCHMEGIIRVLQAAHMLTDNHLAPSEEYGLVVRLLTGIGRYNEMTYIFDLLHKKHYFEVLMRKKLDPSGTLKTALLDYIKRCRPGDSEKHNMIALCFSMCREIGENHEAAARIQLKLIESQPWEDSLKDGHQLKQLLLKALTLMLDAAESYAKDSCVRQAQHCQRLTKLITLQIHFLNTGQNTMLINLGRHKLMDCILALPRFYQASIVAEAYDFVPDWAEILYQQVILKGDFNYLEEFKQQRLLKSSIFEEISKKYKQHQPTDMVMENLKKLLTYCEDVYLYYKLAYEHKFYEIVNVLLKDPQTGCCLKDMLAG
Chain of UniProt Q9BZJ4 (Q9BZJ4 whole entry, looked up): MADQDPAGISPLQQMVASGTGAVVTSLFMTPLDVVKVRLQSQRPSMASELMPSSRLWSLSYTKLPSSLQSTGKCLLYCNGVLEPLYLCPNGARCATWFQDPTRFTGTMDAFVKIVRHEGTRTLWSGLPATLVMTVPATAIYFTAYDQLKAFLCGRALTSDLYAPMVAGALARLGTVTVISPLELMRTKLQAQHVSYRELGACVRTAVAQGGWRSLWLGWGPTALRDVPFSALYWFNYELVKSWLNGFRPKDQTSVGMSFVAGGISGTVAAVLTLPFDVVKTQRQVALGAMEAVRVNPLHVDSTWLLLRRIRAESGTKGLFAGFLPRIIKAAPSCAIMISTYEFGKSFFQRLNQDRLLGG

Row | Target | log2 fold change
1 | TERF2IP (UniProt Q9NYB0) | -0.052
2 | TGFBR1 isoform 2 (UniProt P36897) | 0.096
3 | SLC25A39 (UniProt Q9BZJ4) | -0.01
4 | SLC27A2 (UniProt O14975) | 0.056
5 | STAT5B (UniProt P51692) | 0.105
6 | TBC1D15 isoform 3 (UniProt Q8TC07) | 0.059
7 | TELO2 (UniProt Q9Y4R8) | 0.2
8 | SQSTM1 (UniProt Q13501) | -0.021
9 | TBC1D5 isoform 2 (UniProt Q92609) | 0.015
10 | SRI (UniProt P30626) | -0.012
11 | STAT3 (UniProt P40763) | -0.062
12 | SRPRA (UniProt P08240) | 0.116
13 | TAOK1 (UniProt Q7L7X3) | 0.032
14 | STK26 (UniProt Q9P289) | -0.005
15 | STK4 (UniProt Q13043) | -0.008
16 | STXBP2 isoform 3 (UniProt Q15833) | 0.157
17 | SRPRB (UniProt Q9Y5M8) | 0.151
18 | TIMM29 (UniProt Q9BSF4) | -0.008
19 | SPG11 (UniProt Q96JI7) | 0.046
20 | SLC25A36 (UniProt Q96CQ1) | 0.066
21 | SLC25A42 (UniProt Q86VD7) | 0.021
22 | TAMM41 isoform 3 (UniProt Q96BW9) | 0.036
